Screens: PubChem BioAssay, Broad Institute
Only a selection was taken, and hits are over-represented in it overall.
Tgondii IFNg: inhibitors of Toxoplasma gondii growth with IFN-gamma. Toxoplasma gondii growth in IFN-gamma-treated host cells; hits give low values. activity change, negative = inhibition, % (no concentration beside the values). 69,000 compounds, 3.8% hits; in the data active means activity change below about -70%, passing the limit was not always enough;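 further: host cells are HeLa cells infected with Toxoplasma gondii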
* marks the source's active call; other numbers are inactive results; ! = not active in a repeat.

`CC(=O)c1c(C)nn(CC(=O)NCc2nc3c(C)cccc3[nH]2)c1C` gave Tgondii IFNg 2.
Screening CC(=O)c1ccc(OCC(O)Cn2cnc3ccccc32)cc1 (centres undefined) returned Tgondii IFNg 24.
For Cc1ccc(NC(=O)Nc2ccc(-c3nc(-c4ccccc4)co3)cc2)cc1 the results were Tgondii IFNg 24.
Screening CC(=O)NCCC1CCCCN1Cc1ccccc1-c1ccccc1 (centres undefined) returned Tgondii IFNg 2.
`COC[C@H]1CNC(=O)[C@H]2CCN(C(=O)N3CCCC3)CC[C@@H]12` gave Tgondii IFNg 2.
For CCn1c(C2CCCNC2)nn(Cc2nc(CCOC)no2)c1=O (centres undefined) the results were Tgondii IFNg -3.
Screening CC(C)C(CNC(=O)c1cc(N2CCOCC2)nc2ccccc12)N1CCOCC1 (centres undefined) returned Tgondii IFNg -5.
For CC(=O)N1CCC2(CCCN2c2nncs2)CC1 the results were Tgondii IFNg 184.
COc1ccc(-c2nc3c(s2)CN(S(=O)(=O)c2ccc(OC)c(OC)c2)CC3)cc1 was read as Tgondii IFNg -16.
For COc1cc(CN(C)CC2CCN(C)C2)ccc1OC1CCCC1 (centres undefined) the results were Tgondii IFNg -29.
`COc1ccc(N2CCN(Cc3ncccc3F)C(C)C2)cc1` (centres undefined) gave Tgondii IFNg -2.
CCN1CCNC(=O)C12CCN(C(=O)Cc1ccsc1)CC2 was read as Tgondii IFNg -3.
`CN(C)C1CCN(S(=O)(=O)c2cccc(F)c2)C(C)(C(=O)O)C1` (centres undefined) gave Tgondii IFNg 1.
C[C@@H]1CCCCO[C@@H](CN(C)Cc2ccc(Cl)c(Cl)c2)[C@@H](C)CN([C@H](C)CO)C(=O)c2cc(NS(=O)(=O)c3cccs3)ccc2O1 was read as Tgondii IFNg -45.
`CCOc1ccccc1CN(CC)C(=O)c1c(C)cc(C)n(CC)c1=O` gave Tgondii IFNg -2.
`CCCc1nnsc1C(=O)N1CCC(Cc2cccc(C(N)=O)c2)C1` (centres undefined) gave Tgondii IFNg -7.
Screening CC1(C)CC2(CCCN(Cc3nc4c(c(=O)[nH]3)C3(CCCCC3)Cc3ccccc3-4)C2)CCO1 (centres undefined) returned Tgondii IFNg -85*.
`Cn1cc(-c2cnc(-c3cccnc3)nc2)cc1C(=O)NCC(C)(C)CO` gave Tgondii IFNg 400.
Screening CC(Oc1ccccc1)C(=O)Nc1cc(C2=CCCN(C)C2)nn1C (centres undefined) returned Tgondii IFNg -11.
Screening CC(=O)N1CC[C@@H](OCc2ccccn2)[C@@H](Cc2ccccc2)C1 returned Tgondii IFNg 0.
`COc1ccc(S(=O)(=O)N2CCc3nc(-c4ccccc4)sc3C2)cc1` gave Tgondii IFNg -20.
Screening Cc1ccc(C(=O)NCCc2sc(-c3ccc(F)cc3)nc2C)cc1 returned Tgondii IFNg -58.
For Cc1c(CNC(=O)Nc2ccccc2)sc2ccccc12 the results were Tgondii IFNg -79*.
C[C@@H]1CCCCO[C@@H](CN(C)C(=O)C2CCCCC2)[C@H](C)CN([C@H](C)CO)C(=O)c2cc(NS(=O)(=O)c3ccccc3)ccc2O1 was read as Tgondii IFNg 21.
For CCS(=O)(=O)N1CC[C@@]2(C[C@H](N3CCCC3=O)CCO2)C1 the results were Tgondii IFNg 29.
Screening O=C(NCCc1csc(-c2ccc(F)cc2)n1)c1cccc(Br)c1 returned Tgondii IFNg -87*.
COc1ccc(-c2coc3cc(O)cc(O)c3c2=O)cc1 was read as Tgondii IFNg 173.
`CC(C)n1cnc2c(-c3cccnc3)nc(C3CCN(C(=O)c4ccccn4)CC3)cc21` gave Tgondii IFNg 145.
CCCCN(CC)C(=O)c1ncn2c1CN(CC1CC1)S(=O)(=O)c1ccccc1-2 was read as Tgondii IFNg 0.
Screening Cc1oc(-c2ccc(C(=O)NCCc3ccco3)cc2)nc1CN1CCc2ccccc21 returned Tgondii IFNg -64.
Screening CCOc1ccc(NC(=O)Cn2ncc3c(N(CC)CC)ncnc32)cc1 returned Tgondii IFNg 75.
COc1cccc(C(=O)N2CCc3c([nH]c4ccccc34)C2c2ccc(F)cc2)c1 (centres undefined) was read as Tgondii IFNg inactive.
Screening Nc1ccc(-c2ccc(C(=O)N3CCC(CN4CCCC4=O)CC3)cn2)cn1 returned Tgondii IFNg 87.
Screening Cc1ncsc1CCN(C)c1nc(-c2cccnc2)nc2c1cnn2C returned Tgondii IFNg -35.
Screening O=C(Cc1c(F)cccc1Cl)NC(=O)NCCc1c(F)cccc1Cl returned Tgondii IFNg -83*.
`O=C(Nc1ccc2c3c(cccc13)CC2)c1cccnc1Cl` gave Tgondii IFNg 32.
COc1ccc(-n2nnc(C(C)=O)c2NCc2ccco2)cc1 was read as Tgondii IFNg 62.
`CC(C)n1cnc(-c2cc(C(=O)NCC3CCCO3)c3ccccn23)c1` (centres undefined) gave Tgondii IFNg 0.
Cc1cccnc1CN(C)C(=O)c1cccc(C#CC(C)(C)O)c1 was read as Tgondii IFNg 0.
For CCOc1ccc2nc(NS(=O)(=O)c3ccc(NC(C)=O)cc3)sc2c1 the results were Tgondii IFNg 5.
Screening O=C1NC(C(=O)N2CCC(c3cc(Cc4ccccc4)[nH]n3)CC2)CO1 (centres undefined) returned Tgondii IFNg 3.
Cc1ccccc1CSCC(=O)Nc1c[nH]c(=O)[nH]c1=O was read as Tgondii IFNg 15.
O=C(c1cccc2c1OCC2)N1CCCC(CO)(Cc2ccccc2)C1 (centres undefined) was read as Tgondii IFNg 4.
For Nc1cc2ncnc(Nc3cccc(Br)c3)c2cc1N the results were Tgondii IFNg 11.
Screening COc1ccc(C)cc1NC(=O)Nc1ccc(-c2nc(-c3cc(C)ccc3C)co2)cc1 returned Tgondii IFNg -72*.
`Cc1noc(C)c1NC(=O)Nc1ccc2c(c1)C(=O)N([C@@H](C)CO)C[C@@H](C)[C@H](CN(C)S(=O)(=O)c1cccs1)OCCCC[C@@H](C)O2` gave Tgondii IFNg inactive.
Cc1cccc(NC(=O)C(=O)NCCc2sc(-c3cccc(F)c3)nc2C)c1 was read as Tgondii IFNg -40.
For O=C(c1cscn1)N1CC2CN(Cc3cccc(F)c3)C2C1 (centres undefined) the results were Tgondii IFNg -4.
Screening COC(=O)CC1(C(=O)OC)Oc2ccc(Cl)cc2C(=O)N1c1ccc(F)cc1F (centres undefined) returned Tgondii IFNg -70*.
O=c1[nH]ccc2c1c(=O)[nH]c1ccccc12 was read as Tgondii IFNg -100*.
Screening Cc1cc(SCC(=O)Nc2ccccc2)nc(SCc2ccc(Cl)cc2)n1 returned Tgondii IFNg 23.
`Cc1ccc(-c2ccc(C(=O)N(C)CC(O)CO)cc2)o1` (centres undefined) gave Tgondii IFNg 1.
`CC(=O)N1CCO[C@H]2CCN(Cc3cncn3C)C[C@H]21` gave Tgondii IFNg inactive.
COc1cccc(-n2cc(CN(C)Cc3ccsc3)cn2)c1 was read as Tgondii IFNg 19.
Screening CNC(=O)c1cc(Oc2ccc(NC(=O)Nc3ccc(Cl)c(C(F)(F)F)c3)c(F)c2)ccn1 returned Tgondii IFNg -81*.
For CCN1CCOCC2(CCCN(C(=O)Cc3ccsc3)C2)C1 (centres undefined) the results were Tgondii IFNg -80*.
`COc1cccc2c1OCC(C(=O)Nc1ccc3c(c1)N(C)C(=O)CO3)C2` (centres undefined) gave Tgondii IFNg 4.
COc1cc(-c2nccn2CCO)c(OC)cc1SC was read as Tgondii IFNg 3.
For OCCOCCN1CCN(C(c2ccccc2)c2ccc(Cl)cc2)CC1 (centres undefined) the results were Tgondii IFNg -97*!.
